Calls of active or inactive are those of the source. How the source made its calls: active means hit-call score of the fitted dose curve at least 0.9, where 1 is the maximum; inactive means score below 0.9.

Experiment [1] addresses Transcription factor E2F1 (Homo sapiens) (UniProt Q01094). As to the kind of experiment: ATG_E2F_CIS: Attagene CIS-FACTORIAL HepG2 Assay for human E2F Transcription Factor 1 (AID 2282935). To be noted: HepG2 Attagene cis-reporter, E2F reporter RNA transcripts; actives raise or lower the signal. In short, it runs like this: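 Fluorescent RT-PCR products, digested with HpaI for 2 h at 37 C, are separated by capillary electrophoresis. Source RNA comes from transfected HepG2 cultures treated for 24 h.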

A short description of experiment [2]: ATG_E_Box_CIS: Attagene CIS-FACTORIAL HepG2 Assay for human Enhancer Box (E-box) (AID 2282936). As to conditions: HepG2 E-box cis-reporter transcription, actives raise or lower the signal. In short, it runs like this:
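Fluorescent reporter fragments separated by capillary electrophoresis gave the signal; mRNA came from HepG2 cells transfected with cis-element reporters and treated 24 h. Curves fitted bidirectionally relative to DMSO controls.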

The nature of experiment [3]: ATG_EGR_CIS: Attagene CIS-FACTORIAL HepG2 Assay for human Early Growth Response 1 (EGR1) (AID 2282938). To be noted: HepG2 Attagene CIS-FACTORIAL EGR reporter mRNA; actives raise or lower the signal. In short, it runs like this: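 Fluorescent capillary-electrophoresis signal of reporter cDNA fragments serves as read-out. HepG2 cells bear transiently transfected cis-promoter reporter units and are exposed 24 h; gain- or loss-of-signal is fitted against DMSO.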

Experiment [4] can be described thus: ATG_M_19_CIS: Attagene CIS-FACTORIAL HepG2 Assay for M19 Transcription Factor (Internal Marker) (AID 2282939). To be noted: HepG2 Attagene CIS-FACTORIAL M19 internal marker reporter; actives raise or lower the signal. The method, boiled down: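 HepG2 cells transiently transfected with cis-regulated multiple reporter transcription units were dosed for 24 h; reporter mRNA was quantified by RT-PCR, 6-FAM primer-extension labelling, HpaI digestion and capillary electrophoresis, with bidirectional fitting against DMSO baseline.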

Experiment [5] can be described thus: ATG_ERE_CIS: Attagene CIS-FACTORIAL HepG2 Assay for Estrogen Response Element (ERE) (AID 2282940). As to conditions: HepG2 ERE cis-reporter, Attagene RNA transcript; actives raise or lower the signal. The method, boiled down: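 HepG2 cells transiently transfected with cis-promoter-driven multiplexed reporter transcription units report endogenous TF activity. After 24 h compound exposure, reporter mRNA is quantified by RT-PCR with capillary electrophoresis fluorescence; bidirectional fitting versus DMSO baseline.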

Experiment [6] can be described thus: ATG_Ets_CIS: Attagene CIS-FACTORIAL HepG2 Assay for human Erythroblast Transformation Specific (ETS) (AID 2282941). To be noted: HepG2 ETS cis-reporter transcription, actives raise or lower the signal. In short, it runs like this: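 Bidirectional fit versus DMSO of reporter mRNA signal, detected by RT-PCR and capillary electrophoresis in HepG2 cells transiently transfected with cis-element reporters and dosed 24 h.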

For experiment [7], the target named is Hepatocyte nuclear factor 3-beta (Homo sapiens) (UniProt Q9Y261). As to the kind of experiment: ATG_FoxA2_CIS: Attagene CIS-FACTORIAL HepG2 Assay for human Forkhead box A2 (FOXA2) (AID 2282942). As to conditions: HepG2 cis-reporter transcription factor activity, 24 h; actives raise or lower the signal. In short, it runs like this:
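Fluorescence signal of reporter cDNA fragments, separated by capillary electrophoresis, reflects endogenous transcription factor activity in transfected HepG2 after 24 h. Both increases and decreases fitted against DMSO.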

Experiment [8] can be described thus: ATG_FoxO_CIS: Attagene CIS-FACTORIAL HepG2 Assay for human Forkhead box O (FoxO) (AID 2282943). To be noted: HepG2 Attagene cis-reporter, FoxO element, mRNA; actives raise or lower the signal. The method, boiled down: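 Endogenous transcription factor activity read from multiplexed cis-promoter reporter transcripts in transiently transfected HepG2, 24 h after dosing. Reporter RNA measured via RT-PCR plus capillary electrophoresis of FAM-labeled products; gain or loss relative to DMSO.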

A short description of experiment [9]: ATG_GATA_CIS: Attagene CIS-FACTORIAL HepG2 Assay for human GATA Binding Protein (AID 2282944). To be noted: HepG2 GATA cis-element reporter, Attagene multiplex mRNA; actives raise or lower the signal. The method, boiled down: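 HepG2 cells transiently transfected with multiplexed cis-element reporter units reflecting endogenous transcription factor activity; reporter mRNA measured after 24 h dosing by RT-PCR, 6-FAM labeling, HpaI digestion and capillary electrophoresis. Bidirectional fitting versus DMSO baseline.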

The nature of experiment [10]: ATG_M_61_CIS: Attagene CIS-FACTORIAL HepG2 Assay for M61 Transcription Factor (Internal Marker) (AID 2282937). As to conditions: HepG2 Attagene CIS-FACTORIAL M61 internal marker reporter; actives raise or lower the signal. The method, boiled down: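 Using transiently transfected HepG2 liver cells, reporter transcript levels were assessed 24 h post-dosing by RT-PCR and capillary electrophoresis. Changes in either direction were fitted relative to DMSO controls.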

Sequence of Transcription factor E2F1 (Homo sapiens) (Q01094 whole entry, looked up): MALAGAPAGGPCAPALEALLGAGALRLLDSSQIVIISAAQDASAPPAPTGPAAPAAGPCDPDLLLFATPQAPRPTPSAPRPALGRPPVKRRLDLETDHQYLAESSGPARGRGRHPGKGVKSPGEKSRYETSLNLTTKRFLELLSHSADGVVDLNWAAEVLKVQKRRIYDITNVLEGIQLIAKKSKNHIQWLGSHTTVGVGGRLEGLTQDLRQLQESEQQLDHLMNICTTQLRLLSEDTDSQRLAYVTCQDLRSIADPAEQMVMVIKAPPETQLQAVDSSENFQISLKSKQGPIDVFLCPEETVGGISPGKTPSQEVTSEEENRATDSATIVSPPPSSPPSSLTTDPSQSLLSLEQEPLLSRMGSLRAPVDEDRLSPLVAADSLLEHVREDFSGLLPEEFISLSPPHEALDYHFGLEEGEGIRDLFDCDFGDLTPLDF
Sequence of Hepatocyte nuclear factor 3-beta (Homo sapiens) (Q9Y261 whole entry, looked up, the tested form may be a part): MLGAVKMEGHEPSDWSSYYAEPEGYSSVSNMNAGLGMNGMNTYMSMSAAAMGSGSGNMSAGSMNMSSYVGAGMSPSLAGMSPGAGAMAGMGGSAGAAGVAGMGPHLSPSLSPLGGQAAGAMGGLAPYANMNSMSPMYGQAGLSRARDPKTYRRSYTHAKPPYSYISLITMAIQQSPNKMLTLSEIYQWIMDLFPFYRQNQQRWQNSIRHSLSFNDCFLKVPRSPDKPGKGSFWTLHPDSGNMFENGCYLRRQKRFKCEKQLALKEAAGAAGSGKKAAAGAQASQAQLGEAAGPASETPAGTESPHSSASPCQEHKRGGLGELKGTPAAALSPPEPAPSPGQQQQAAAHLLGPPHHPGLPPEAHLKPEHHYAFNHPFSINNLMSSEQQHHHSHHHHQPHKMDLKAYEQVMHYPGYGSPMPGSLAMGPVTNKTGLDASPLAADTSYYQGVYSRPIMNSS

With `CCCC[N+](C)(CCCC)CCCC`, the outcome in experiment [1], in experiment [2], in experiment [3], in experiment [4], in experiment [5] and in experiment [6] was inactive. For the same compound, the outcome in [7], in experiment [8] and in experiment [9] was inactive.

In the case of `CC(C)=CCCC(C)=CC(=O)O`, the call in experiment [1], in experiment [10], in experiment [3], in experiment [4], in experiment [5] and in experiment [6] was inactive. Moreover, the compound was called inactive in experiment [7], in [8] and in experiment [9].

As to `NC(N)=NC(N)=NCCc1ccccc1`, the compound was classed as inactive in experiment [1], in experiment [2], in experiment [3], in experiment [4], in experiment [5] and in experiment [6]. The call in experiment [7], in experiment [8] and in experiment [9] was inactive.

Consider `O=S1(=O)CC=CC1`, for which the outcome in experiment [1], in experiment [2], in experiment [3], in experiment [4], in experiment [5] and in experiment [6] was inactive. The call in [7], in [8] and in experiment [9] was inactive.

As a reminder, the AC50 is the concentration giving half of the maximal activity seen. `NCCN1CCNCC1`: the outcome in experiment [1], in [10], in [3], in [4], in experiment [6] and in experiment [7] was inactive. The compound was called inactive in experiment [8] and in experiment [9]. Besides, in [5], the AC50 was 32.5 µM (active).

For `CCCOC(=O)CC`, the call in experiment [1], in experiment [10], in experiment [3], in experiment [4], in experiment [5] and in [6] was inactive. For the same compound, the compound was called inactive in experiment [7], in experiment [8] and in [9].

In the case of `CCC(=O)OCC=Cc1ccccc1`, the outcome in [1], in experiment [2], in experiment [3], in experiment [5], in [6] and in experiment [7] was inactive. Further, the compound was classed as inactive in experiment [8].

For `CC/C(=C(\c1ccccc1)c1ccc(OCCN(C)C)cc1)c1ccccc1`, the outcome in experiment [1], in experiment [2], in experiment [3], in [4], in [6] and in experiment [7] was inactive. The outcome in experiment [8] and in [9] was inactive.

In the case of `CCCCCC1CCC(=O)O1` (stereo not drawn), the result in experiment [1], in [2], in experiment [3], in experiment [4], in [5] and in experiment [6] was inactive. Further, the compound was classed as inactive in experiment [7], in [8] and in [9].

Turning to `OC[C@H]1O[C@@H](O[C@H]2[C@H](O)[C@@H](O)[C@H](O)O[C@@H]2CO)[C@H](O)[C@@H](O)[C@H]1O`, the call in experiment [1], in [2], in [3], in [4], in experiment [5] and in experiment [6] was inactive. The call in experiment [7], in experiment [8] and in [9] was inactive.

Consider `Cc1cccc(C)c1`, for which the outcome in [1], in experiment [2], in experiment [3], in [4], in [5] and in experiment [6] was inactive. In addition, the compound was called inactive in experiment [7], in experiment [8] and in [9].

For the compound `CCCC(O)C(CC)CO` (stereo not drawn), the compound was classed as inactive in experiment [1], in [2], in experiment [3], in experiment [4], in experiment [5] and in experiment [6]. In addition, the call in experiment [7], in experiment [8] and in [9] was inactive.

For the compound `CCCCCCC(C)O` (stereo not drawn), the call in [1], in experiment [2], in experiment [3], in [4], in [5] and in experiment [6] was inactive. Besides, the compound was classed as inactive in experiment [8] and in experiment [9].

As to `c1coc(CNc2ncnc3nc[nH]c23)c1`, the compound was called inactive in experiment [1], in experiment [10], in experiment [3], in [4], in [5] and in experiment [6]. Also, the result in experiment [7], in [8] and in experiment [9] was inactive.

Turning to `C=CC(O)CCCCC` (stereo not drawn), the outcome in experiment [1], in [2], in experiment [6], in experiment [7] and in experiment [9] was inactive. Besides, the AC50 in experiment [3] and in experiment [8] was 100 µM (active) each time.

With `Cc1ccc(C(C)(C)O)cc1`, the compound was classed as inactive in [1], in experiment [2], in experiment [3], in [4], in experiment [5] and in experiment [6]. Further, the compound was classed as inactive in experiment [7], in experiment [8] and in [9].

Source of the values: PubChem BioAssay (EPA / NIEHS).
